Assay [1] can be described thus: qHTS assay to identify aromatase inhibitors - cell viability counter screen (AID 743084).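 Note: cells stimulated with testosterone during compound exposure; nearly all actives have a fitted effect of over 55% in size.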 Note: potency is the fitted concentration of half-maximal effect.
The target in assay [2] is Aryl hydrocarbon receptor (Homo sapiens) (UniProt P35869). Nature of the assay: qHTS assay to identify small molecule that activate the aryl hydrocarbon receptor (AhR) signaling pathway (AID 743085).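 Note: HG2L7.5c1 human HepG2 liver cells with stably integrated DRE-driven firefly reporter; series mostly up to about 70 µM; nearly all actives have a fitted effect of over 15% in size.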 A digest of the protocol:
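Compounds were tested in HepG2 hepatocellular carcinoma cells harbouring a stably integrated luciferase gene under control of 20 DREs. Increased reporter signal after 24 h treatment at 37C was taken as AhR activation.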

Assay [3] is described as follows: qHTS assay to identify small molecule that activate the aryl hydrocarbon receptor (AhR) signaling pathway - cell viability counter screen (AID 743086). Note: nearly all actives have a fitted effect of over 45% in size. Note: potency is the fitted concentration of half-maximal effect. A digest of the protocol:
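HepG2-AhR-luc (HG2L7.5c1) cells, 4000/well, treated 24 h at 37 C with compound; viability measured as CellTiter-Fluor fluorescence after 30 min in the same wells as the luciferase read.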

For assay [4], the target named is Peroxisome proliferator-activated receptor gamma (Homo sapiens) (UniProt P37231). Nature of the assay: qHTS assay to identify small molecule agonists of the peroxisome proliferator-activated receptor gamma (PPARg) signaling pathway (AID 743094; active = well fitted activation curve with a large enough effect in the signal ratio in the repeat runs, not every such curve was filed as active; the % refers to the signal ratio). A digest of the protocol: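 HEK293H PPARg-bla cells, 5 h settle at 37C/5% CO2; compound (DMSO) 17 h, 37C; B/G FRET substrate 1 h RT; fluorescence intensity read-out. qHTS format.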

Assay [5] is described as follows: qHTS assay to identify small molecule antagonists of the peroxisome proliferator-activated receptor gamma (PPARg) signaling pathway - cell viability counter screen (AID 743194). Note: nearly all actives have a fitted effect of over 55% in size. A digest of the protocol:
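Cytotoxicity counter screen in PPARg-bla HEK293H cells, same wells as reporter assay. Compounds plus 50 nM rosiglitazone (final) for 17 h at 37 C, then viability read by CellTiter-Glo luminescence.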

The nature of assay [6]: qHTS assay for small molecule activators of the heat shock response signaling pathway (AID 743210; active = well fitted activation curve with a large enough effect in the signal ratio in the repeat runs, with a control signal flat, not every such curve was filed as active; the % refers to the signal ratio;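 note: HeLa cells with beta-lactamase reporter driven by heat shock elements; series mostly up to about 63 µM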). A digest of the protocol:
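Beta-lactamase reporter read-out: FRET substrate fluorescence after 2.5 h at RT, following 5 h compound treatment at 37 C of HeLa cells carrying HSE-driven bla reporter; quantitative HTS format.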

The target in assay [7] is Peroxisome proliferator-activated receptor delta (Homo sapiens) (UniProt Q03181). Nature of the assay: qHTS assay to identify small molecule agonists of the peroxisome proliferator-activated receptor delta (PPARd) signaling pathway (AID 743212; calls by dose curve). The method, boiled down: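 Read-out: beta-lactamase FRET fluorescence after 2 h room-temperature incubation with LiveBLAzer B/G substrate. Cells were HEK293H carrying a UAS-bla reporter for PPARd, treated at 37 C with DMSO-dissolved compounds.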

The nature of assay [8]: qHTS assay to identify small molecule antagonists of the peroxisome proliferator-activated receptor delta (PPARd) signaling pathway - cell viability counter screen (AID 743213). Note: nearly all actives have a fitted effect of over 50% in size. A digest of the protocol: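 Viability counter-screen, qHTS format: PPARd-bla HEK293H, L165041 300 nM final, 17 h compound exposure at 37 C, CellTiter-Glo luminescence after 30 min RT.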
The nature of assay [9]: qHTS assay to identify small molecule agonists of the farnesoid-X-receptor (FXR) signaling pathway - cell viability counter screen (AID 743218). Note: nearly all actives have a fitted effect of over 45% in size. Note: potency is the fitted concentration of half-maximal effect. The method, boiled down:
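Luminescence from CellTiter-Glo, read after 30 min at RT, reports viability of GeneBLAzer FXR-UAS-bla HEK 293T cells treated 16 h with compounds in the wells used for the beta-lactamase reporter.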

A short description of assay [10]: qHTS assay to identify small molecule antagonists of the farnesoid-X-receptor (FXR) signaling pathway - cell viability counter screen (AID 743221; active = well fitted cell-killing curve with a large enough effect in the repeat runs, not every such curve was filed as active; note: nearly all actives have a fitted effect of over 50% in size). A digest of the protocol:
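Multiplexed counter screen: viability of FXR-bla HEK 293T cells under agonist stimulation by chenodeoxycholic acid (50 uM, final) and test compound for 16 h at 37 C, measured by CellTiter-Glo luminescence in the reporter wells.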

Assay [11] in a line: qHTS assay for small molecule agonists of the antioxidant response element (ARE) signaling pathway (AID 743202; active = well fitted activation curve with a large enough effect in the signal ratio in the repeat runs, not every such curve was filed as active; the % refers to the signal ratio). A digest of the protocol: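 HepG2 ARE-bla reporter line, 2,000 cells/well; 5 h preincubation 37 C/5% CO2; compound (DMSO) 16 h 37 C; B/G FRET substrate 2 h RT; fluorescence intensity.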
Assay [12] is described as follows: qHTS assay for small molecule agonists of the antioxidant response element (ARE) signaling pathway - cell viability counter screen (AID 743203; calls by dose curve; note: nearly all actives have a fitted effect of over 55% in size; note: potency is the fitted concentration of half-maximal effect). The method, boiled down:
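Luminescence read-out (CellTiter-Glo, 30 min at room temperature) measured cell viability in the same wells as the ARE beta-lactamase reporter. HepG2 ARE-bla cells were treated with compounds for 16 hrs at 37C/5% CO2.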

The nature of assay [13]: qHTS assay to identify small molecule agonists of the peroxisome proliferator-activated receptor delta (PPARd) signaling pathway - cell viability counter screen (AID 743211). Note: nearly all actives have a fitted effect of over 55% in size. A digest of the protocol: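 Counter screen for cytotoxicity run in parallel with the PPARd reporter screen. Beta-lactamase reporter HEK293H cells exposed to compounds 17 h; ATP-based CellTiter-Glo luminescence quantified viability.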

The target of assay [14] is Peroxisome proliferator-activated receptor delta (Homo sapiens) (UniProt Q03181). Nature of the assay: qHTS assay to identify small molecule antagonists of the peroxisome proliferator-activated receptor delta (PPARd) signaling pathway (AID 743215; active = well fitted inhibition curve with a large enough effect in the signal ratio in the repeat runs, not every such curve was filed as active; the % refers to the signal ratio;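 note: cells stimulated with agonist L165041 at 300 nM final during compound exposure; series mostly up to about 62 µM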). A digest of the protocol: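 HEK293H GeneBLAzer PPARd UAS-bla reporter cells; cpd + L165041 300 nM final, 17 h 37 C; LiveBLAzer B/G FRET substrate 2 h RT; fluorescence intensity read-out. Antagonist mode.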

Assay [15] concerns the target Vitamin D3 receptor (Homo sapiens) (UniProt P11473). Nature of the assay: qHTS assay to identify small molecule agonists of the vitamin D receptor (VDR) signaling pathway (AID 743222; calls by dose curve). The method, boiled down: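 Beta-lactamase reporter readout (LiveBLAzer B/G FRET, 2 h RT) in VDR-bla cells after 16 h compound treatment at 37C, 5% CO2; cells pre-incubated 4 h before pin transfer of DMSO solutions.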

For assay [16], the target named is Peroxisome proliferator-activated receptor gamma (Homo sapiens) (UniProt P37231). Nature of the assay: qHTS assay to identify small molecule antagonists of the peroxisome proliferator-activated receptor gamma (PPARg) signaling pathway (AID 743191; calls by dose curve; note: series mostly up to about 63 µM; nearly all actives have a fitted effect of over 30% in size). The method, boiled down: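 GeneBLAzer PPARg UAS-bla HEK293H cells, 5 h post-plating, exposed to compounds 17 h at 37C. LiveBLAzer B/G FRET substrate added for 1 h at room temperature; beta-lactamase reporter read by fluorescence intensity.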

Assay [17] in a line: qHTS assay for small molecule activators of the heat shock response signaling pathway - cell viability counter screen (AID 743209). Note: nearly all actives have a fitted effect of over 50% in size. The method, boiled down:
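HSE-bla HeLa; 1500 cells/well; overnight 37 C, 5% CO2; compound 5 h 37 C; LiveBLAzer B/G substrate 2.5 h RT; CellTiter-Glo 30 min RT; luminescence.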

Assay [18] concerns the target Vitamin D3 receptor (Homo sapiens) (UniProt P11473). Nature of the assay: qHTS assay to identify small molecule antagonists of the vitamin D receptor (VDR) signaling pathway (AID 743223; active = well fitted inhibition curve with a large enough effect in the signal ratio in the repeat runs, not every such curve was filed as active; the % refers to the signal ratio). A digest of the protocol:
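Cells carrying a VDR-driven beta-lactamase reporter (VDR-bla) were co-treated with compound and 3 nM final 1alpha,25-dihydroxyvitamin D3 for 16 h at 37C; reporter activity was measured as FRET substrate fluorescence after 2 h at room temperature.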

For assay [19], the target named is Bile acid receptor (Homo sapiens) (UniProt Q96RI1). Nature of the assay: qHTS assay to identify small molecule antagonists of the farnesoid-X-receptor (FXR) signaling pathway (AID 743217; active = well fitted inhibition curve with a large enough effect in the signal ratio in the repeat runs, not every such curve was filed as active; the % refers to the signal ratio). The method, boiled down: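 Read-out: beta-lactamase FRET fluorescence (LiveBLAzer B/G substrate, 2 h, room temperature) in GeneBLAzer FXR-UAS-bla HEK 293T cells. Compounds were co-dosed with 50 uM chenodeoxycholic acid (final) and incubated 16 h at 37 °C.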

For assay [20] the target is unchanged. Nature of the assay: qHTS assay to identify small molecule agonists of the farnesoid-X-receptor (FXR) signaling pathway (AID 743220; active = well fitted activation curve with a large enough effect in the signal ratio in the repeat runs, not every such curve was filed as active; the % refers to the signal ratio). The method, boiled down:
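FXR-UAS-bla HEK 293T cells carrying a UAS-driven beta-lactamase reporter were plated for 5 h at 37C/5% CO2, then exposed to DMSO-dissolved Tox21 10K compounds for 16 h at 37C. A LiveBLAzer B/G FRET substrate was loaded for 2 h at room temperature before fluorescence reading.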

Records with an inconclusive call do not appear. Calls of active or inactive are those of the source. Unless noted, calls come from the whole dose curve; as a rule, active = well fitted curve in the direction sought with a large enough effect in the repeat runs; inconclusive = weak or mixed curves; inactive = no such curve, though single readings can be large; an effect the other way counts as inactive or inconclusive.

Chain of Aryl hydrocarbon receptor (Homo sapiens) (P35869 whole entry, looked up): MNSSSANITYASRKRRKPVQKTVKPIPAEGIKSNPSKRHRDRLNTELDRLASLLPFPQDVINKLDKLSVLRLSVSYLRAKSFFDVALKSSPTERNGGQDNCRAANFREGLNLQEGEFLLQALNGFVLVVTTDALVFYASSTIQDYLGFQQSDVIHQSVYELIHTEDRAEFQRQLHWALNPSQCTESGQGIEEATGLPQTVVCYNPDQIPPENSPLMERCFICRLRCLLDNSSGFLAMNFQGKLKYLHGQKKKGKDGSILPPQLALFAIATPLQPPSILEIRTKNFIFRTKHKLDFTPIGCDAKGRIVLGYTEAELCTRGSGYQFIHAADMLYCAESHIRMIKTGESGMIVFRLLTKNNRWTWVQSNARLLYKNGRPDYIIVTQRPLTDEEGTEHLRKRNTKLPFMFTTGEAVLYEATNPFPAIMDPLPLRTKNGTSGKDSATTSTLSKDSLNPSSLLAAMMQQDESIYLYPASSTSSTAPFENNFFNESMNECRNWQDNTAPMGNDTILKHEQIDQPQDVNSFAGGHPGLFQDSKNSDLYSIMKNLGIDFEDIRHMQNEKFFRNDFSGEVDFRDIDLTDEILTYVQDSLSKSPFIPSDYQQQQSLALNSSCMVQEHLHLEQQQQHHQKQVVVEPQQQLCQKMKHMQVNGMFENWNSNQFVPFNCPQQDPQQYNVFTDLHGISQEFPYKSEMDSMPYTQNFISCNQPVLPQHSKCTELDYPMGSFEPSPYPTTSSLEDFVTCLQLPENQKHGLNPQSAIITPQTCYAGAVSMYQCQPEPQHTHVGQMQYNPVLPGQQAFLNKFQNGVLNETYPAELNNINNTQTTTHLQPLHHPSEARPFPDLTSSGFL
Chain of Bile acid receptor (Homo sapiens) (Q96RI1 whole entry, looked up): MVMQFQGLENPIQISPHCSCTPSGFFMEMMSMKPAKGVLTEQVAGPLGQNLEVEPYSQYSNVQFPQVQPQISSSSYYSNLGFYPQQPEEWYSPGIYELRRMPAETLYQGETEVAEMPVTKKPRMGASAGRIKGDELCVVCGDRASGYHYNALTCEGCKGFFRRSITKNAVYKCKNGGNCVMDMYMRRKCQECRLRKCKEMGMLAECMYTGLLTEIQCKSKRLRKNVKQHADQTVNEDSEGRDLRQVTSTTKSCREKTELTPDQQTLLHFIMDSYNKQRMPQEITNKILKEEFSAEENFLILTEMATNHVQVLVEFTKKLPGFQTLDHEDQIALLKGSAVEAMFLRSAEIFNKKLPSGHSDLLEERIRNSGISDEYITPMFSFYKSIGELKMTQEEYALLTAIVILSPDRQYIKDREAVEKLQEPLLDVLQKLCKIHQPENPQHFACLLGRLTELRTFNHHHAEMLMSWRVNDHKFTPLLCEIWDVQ
Chain of Vitamin D3 receptor (Homo sapiens) (P11473 whole entry, looked up): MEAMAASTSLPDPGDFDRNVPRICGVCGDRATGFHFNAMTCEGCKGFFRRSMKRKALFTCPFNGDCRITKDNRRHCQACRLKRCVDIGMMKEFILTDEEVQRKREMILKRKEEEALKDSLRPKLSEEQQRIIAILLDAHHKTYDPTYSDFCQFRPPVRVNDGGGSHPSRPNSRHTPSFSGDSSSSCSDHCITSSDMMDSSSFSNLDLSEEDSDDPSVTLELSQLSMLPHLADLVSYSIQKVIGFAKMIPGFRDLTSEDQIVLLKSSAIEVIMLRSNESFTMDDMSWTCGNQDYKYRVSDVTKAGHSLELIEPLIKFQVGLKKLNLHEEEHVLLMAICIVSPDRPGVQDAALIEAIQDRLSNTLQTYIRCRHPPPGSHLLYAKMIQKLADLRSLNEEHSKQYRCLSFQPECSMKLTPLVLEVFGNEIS
Chain of Peroxisome proliferator-activated receptor delta (Homo sapiens) (Q03181 whole entry, looked up): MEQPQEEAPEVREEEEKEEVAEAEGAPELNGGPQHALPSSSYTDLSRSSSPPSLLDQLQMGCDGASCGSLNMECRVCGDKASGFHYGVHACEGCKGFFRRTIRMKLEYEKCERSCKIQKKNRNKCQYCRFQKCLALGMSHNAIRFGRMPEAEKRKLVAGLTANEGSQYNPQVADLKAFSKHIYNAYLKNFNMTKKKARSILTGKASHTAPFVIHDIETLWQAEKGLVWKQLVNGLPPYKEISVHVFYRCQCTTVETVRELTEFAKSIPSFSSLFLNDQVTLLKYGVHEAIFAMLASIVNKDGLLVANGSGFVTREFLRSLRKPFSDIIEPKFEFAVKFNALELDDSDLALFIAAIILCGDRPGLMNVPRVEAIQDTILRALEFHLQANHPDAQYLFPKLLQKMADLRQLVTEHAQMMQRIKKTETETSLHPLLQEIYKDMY
Chain of Peroxisome proliferator-activated receptor gamma (Homo sapiens) (P37231 whole entry, looked up): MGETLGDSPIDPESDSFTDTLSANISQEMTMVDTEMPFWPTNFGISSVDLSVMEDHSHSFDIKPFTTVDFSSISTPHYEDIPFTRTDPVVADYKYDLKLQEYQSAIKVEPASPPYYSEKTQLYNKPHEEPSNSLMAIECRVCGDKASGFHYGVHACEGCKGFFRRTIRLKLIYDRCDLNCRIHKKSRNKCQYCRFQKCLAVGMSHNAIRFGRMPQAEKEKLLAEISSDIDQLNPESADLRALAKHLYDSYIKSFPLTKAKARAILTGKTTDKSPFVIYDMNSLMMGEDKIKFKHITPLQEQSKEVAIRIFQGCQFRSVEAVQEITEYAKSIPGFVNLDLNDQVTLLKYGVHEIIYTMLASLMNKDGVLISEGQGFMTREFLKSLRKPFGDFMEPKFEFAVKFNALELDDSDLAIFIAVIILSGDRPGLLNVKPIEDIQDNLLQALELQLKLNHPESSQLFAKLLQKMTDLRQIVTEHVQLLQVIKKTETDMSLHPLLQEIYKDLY

Turning to `C=C(C)CCCC(C)CCO` (stereo not given), the Potency entry in assay [1], in [2], in assay [3], in assay [4], in assay [5] and in assay [6] was “inactive” each time. Further, the Potency result in [7], in assay [8], in [9] and in assay [10] was “inactive” throughout.
For the compound `COC(=O)CS`, the Potency result in assay [1], in [2], in assay [3], in assay [4], in assay [5] and in assay [11] was “inactive” each time. Further, the Potency result in assay [12], in [6], in assay [13], in assay [7], in assay [8] and in assay [14] was “inactive” each time. Moreover, the Potency entry in [9], in assay [10] and in [15] was “inactive” each time.
Consider `CCCCCCCC/C=C\CCCCCCCCO`, for which the Potency entry in [1], in assay [2], in assay [3], in assay [16], in assay [5] and in assay [11] was “inactive” each time. For the same compound, the Potency result in assay [12], in assay [17], in [6], in [13], in assay [7] and in assay [8] was “inactive” throughout. For the same compound, the Potency entry in [9], in assay [10], in assay [15] and in assay [18] was “inactive” each time.
Consider `CN1CCCC(n2nc(Cc3ccc(Cl)cc3)c3ccccc3c2=O)CC1` (stereo not given), for which the Potency entry in assay [1], in assay [2], in [3], in [4], in assay [17] and in assay [6] was “inactive” each time. Besides, the Potency entry in assay [13] and in assay [14] was “inactive” throughout. Besides, the Potency in assay [12] was 29.8 µM (active); in assay [9], 21.1 µM (active).
Regarding `CC(C)(C)C(=O)C(=O)O`, the Potency entry in assay [1], in [2], in assay [3], in assay [16], in [5] and in [12] was “inactive” in each case. The Potency entry in assay [17], in [6], in assay [13], in [7], in assay [8] and in [14] was “inactive” in each case. For the same compound, the Potency entry in assay [19], in assay [9], in [20] and in assay [15] was “inactive” throughout.
Take `C=C1C[C@@]23CC[C@H]4[C@@](C)(CCC[C@@]4(C)C(=O)O[C@@H]4O[C@H](CO)[C@@H](O)[C@H](O)[C@H]4O)[C@@H]2CC[C@]1(O[C@@H]1O[C@H](CO)[C@@H](O)[C@H](O[C@@H]2O[C@H](CO)[C@@H](O)[C@H](O)[C@H]2O)[C@H]1O[C@@H]1O[C@H](CO)[C@@H](O)[C@H](O)[C@H]1O)C3`: the Potency result in [1], in assay [2], in assay [3], in [4], in assay [5] and in [11] was “inactive” throughout. Besides, the Potency entry in assay [12], in assay [17], in assay [6], in [13], in [7] and in assay [8] was “inactive” throughout. Also, the Potency entry in assay [14], in assay [19], in [9], in assay [20], in assay [10] and in [15] was “inactive” in each case. Besides, in assay [18], the Potency result is “inactive”.
Turning to `CC1=C(Br)C(=O)C(Br)=C/C1=C(/c1ccccc1S(=O)(=O)O)c1cc(Br)c(O)c(Br)c1C`, the values for the Potency in assay [1] and in assay [3] were 23.4 µM (active) and 18.6 µM (active), respectively. For the same compound, the Potency entry in assay [2], in [4], in assay [5], in assay [11], in [12] and in [17] was “inactive” in each case. The Potency entry in [6], in assay [13], in assay [7], in [14], in assay [19] and in assay [9] was “inactive” in each case. The Potency entry in assay [20], in [10] and in assay [15] was “inactive” throughout.
`CCOC(=O)OC(C)OC(=O)[C@@H]1N2C(=O)[C@@H](NC(=O)[C@H](N)c3ccccc3)[C@H]2SC1(C)C` (stereo not given in full): the Potency result in [1], in [2], in [3], in assay [4], in [5] and in assay [11] was “inactive” each time. Also, the Potency entry in [12], in assay [17], in assay [6], in assay [13], in [7] and in [8] was “inactive” each time. Further, the Potency result in [19], in assay [9], in [20], in [10] and in assay [18] was “inactive” each time.
